The full list was thinned out, with hits kept by preference.
Pf Dd2 inh – Plasmodium falciparum Dd2 growth inhibition; P. falciparum Dd2 growth, SYBR Green, 72 h; Potency, µM (highest dose often 28.9 µM), for the others: at the highest dose activity, negative = inhibition, usual class: inhibitors; 4.3% of 120,000 active; active = well fitted inhibition curve with a large enough effect;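 note: plate controls were DMSO vehicle for no effect and reference drug for full effect; nearly all actives have a fitted effect of over 65% in size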
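Readout: SYBR Green fluorescence, 485 nm excitation, 535 nm emission, after ~16 h lysis at 37C. Before that, Dd2-infected red cells (2.5% hematocrit) grew 72 h with compound, 29 uM top final concentration.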
* hit, by the source's call; [ ] = dose if it differs, or a comment. Potency is the fitted concentration of half-maximal effect.

How did Cc1noc(C)c1S(=O)(=O)N1CCCCCCNC(=O)CC1 do in these assays?
Pf Dd2 inh: 4%

Results for COc1ccc(F)c(-c2nc(CN3CCN(S(N)(=O)=O)CC3)c(C)o2)c1 ?
Pf Dd2 inh: -1%

How did Cc1cccc2c(=O)cc(CSc3ccccc3NC(=O)c3cccc(F)c3)[nH]c12 do in these assays?
Pf Dd2 inh: inactive

What do the screens show for `COc1ncccc1CNC[C@H]1O[C@@H]2C[C@@H](CC(=O)NCc3cnn(C)c3)O[C@@H]2[C@@H]1O`?
Pf Dd2 inh: 23%[44.1 µM]

Results for Cc1ccc(C(=O)N2CCN(C(=O)c3nnn4c3COC(c3ccc(Cl)cc3)C4)CC2)c(C)c1 (stereo not drawn) ?
Pf Dd2 inh: -2%

Results for COc1ccc(C(=O)N2CCC(N3C(=O)C4(CCCC4)C3c3ccccc3)CC2)cc1 (stereo not drawn) ?
Pf Dd2 inh: -11%

What do the screens show for `Cn1cc(C2CCN(C(=O)c3c(Cl)cc(Cl)cc3Cl)CC2)c2ccccc21`?
Pf Dd2 inh: 8.9µM*

What do the screens show for `Cc1cc(C)c(NC(=O)CN2C(=O)c3cccnc3Sc3ccccc32)c(C)c1`?
Pf Dd2 inh: -27%

How did O=C(c1cc(F)ccc1Cl)N1CCC(n2cnnc2C2CC2)CC1 do in these assays?
Pf Dd2 inh: -13%

How did CCC(=O)N1C[C@@H](Oc2ccccc2)C[C@@H]1C(=O)N1CCOCC1 do in these assays?
Pf Dd2 inh: 16%

How did O=C(Cc1c[nH]c2ncc(-c3cn[nH]c3)cc12)NCc1cccnc1 do in these assays?
Pf Dd2 inh: 11µM*

What do the screens show for `CCn1ccc2cc(S(=O)(=O)N3CCCN(C(=O)NCC(=O)OC)CC3)ccc21`?
Pf Dd2 inh: 11%

Results for COc1ccc(Cl)cc1-c1ccc2c(c1)C(=O)N1C[C@@H](NS(=O)(=O)c3ccc(F)cc3)C[C@H]1C(=O)N2 ?
Pf Dd2 inh: 7.1µM*

Results for COc1ccc(NC(=O)c2ccc3c(c2)OCCN(c2ccccc2)C3)cn1 ?
Pf Dd2 inh: -24%[44.1 µM]

How did Cc1ccc(S(=O)(=O)c2cn(C)c3cc(N4CCCCC4)c(F)cc3c2=O)cc1 do in these assays?
Pf Dd2 inh: -27%

What do the screens show for `O=C(Nc1ccc2cn[nH]c2c1)c1ccc2c(c1)OCCN(c1ccccc1)C2`?
Pf Dd2 inh: 11µM*

Results for Cc1cnc(C(=O)N2CCC3(CC2)CC(OCC2CC2)CCO3)cn1 (stereo not drawn) ?
Pf Dd2 inh: -6%

What do the screens show for `COc1ccc(-c2nc(C3CN(C(=O)c4cc(F)cc(F)c4)C3)no2)cc1`?
Pf Dd2 inh: 1%

How did COc1cccc(CN2CCCC(C(=O)NCc3ccncc3)CCNC(=O)CC2)c1 (stereo not drawn) do in these assays?
Pf Dd2 inh: -5%

How did COc1ccc2c(c1)NC(c1ccc(Cl)cc1)=NC(c1cccs1)=N2 do in these assays?
Pf Dd2 inh: 4%

What do the screens show for `CNC(=O)N1C[C@@H](CN(C)C)[C@H](NS(=O)(=O)c2c(C)noc2C)C1`?
Pf Dd2 inh: 19%

What do the screens show for `Cc1ccc(-c2ccc3nnc(CNC(=O)Cc4ccc(F)cc4)n3n2)cc1C`?
Pf Dd2 inh: inactive

How did Cc1ccc(OCc2ccc(C(=O)N3C[C@H](C4CC4)[C@@H](N)C3)cc2)cc1 do in these assays?
Pf Dd2 inh: 10µM*

What do the screens show for `COC1CCCN(C(=O)c2cc(COc3c(F)cccc3F)on2)C1` (stereo not drawn)?
Pf Dd2 inh: 5%

How did COCCc1nncn1C1CCN(C(=O)c2cc(F)ccc2F)CC1 do in these assays?
Pf Dd2 inh: -22%

What do the screens show for `COc1cccc(CN2CC(Oc3ccccc3C(=O)NCc3ccccc3)C2)c1`?
Pf Dd2 inh: 3.5µM*

What do the screens show for `CCc1ccc(CNC(=O)c2ccc3c(c2)nc2n3CCC(C)C2)cc1` (stereo not drawn)?
Pf Dd2 inh: 13%

How did CCc1ccc(C(=O)c2cn(Cc3ccc(F)cc3)c3cc(OC)c(OC)cc3c2=O)cc1 do in these assays?
Pf Dd2 inh: 11µM*

Results for Cc1cccc(N2CCN(C(=O)c3cn(CC(C)C)c(=O)c4c3c3ccccc3n4C)CC2)c1C ?
Pf Dd2 inh: 11µM*

Results for CC[C@H]1CN2CC[C@H]1C[C@@H]2CNS(=O)(=O)c1ccc(NC(C)=O)cc1 ?
Pf Dd2 inh: -4%[44.1 µM]

Results for CCN1c2cc(C(=O)Nc3ccc(Cl)c(C)c3)ccc2C(=O)N2CCCCCC21 (stereo not drawn) ?
Pf Dd2 inh: 6.3µM*

What do the screens show for `CC(=O)N1CCC(c2noc(-c3ccccn3)n2)C1` (stereo not drawn)?
Pf Dd2 inh: inactive[5.79 µM]

Results for CC1=C(c2ccc(C)c(C)c2)S(=O)(=O)N=C1N1CCN(c2cccc(C)c2)C(C)C1 (stereo not drawn) ?
Pf Dd2 inh: 1%

Results for COCC(=O)N[C@H]1C[C@@H](CO)N(Cc2cccc(OC)c2)C1 ?
Pf Dd2 inh: 24%

Results for COc1cccc(C(=O)N2CCOc3ccc(CN4CCCCC4)cc3C2)c1 ?
Pf Dd2 inh: inactive

Results for CCn1cc(-c2ccncc2)cc1C(=O)NCc1cccc(F)c1 ?
Pf Dd2 inh: 0%

What do the screens show for `Cc1cc(NC(=O)C2CCN(S(=O)(=O)c3cccc4nsnc34)CC2)ccc1Br`?
Pf Dd2 inh: -3%

How did CC(=O)N1Cc2ccccc2OC2(CCN(C(=O)NC(C)C)CC2)C1 do in these assays?
Pf Dd2 inh: -9%

How did COC(=O)c1cc2sc(Cl)cc2n1Cc1nc(-c2ccccc2C)oc1C do in these assays?
Pf Dd2 inh: 52%

How did Cc1ccc(-c2nnc(Nc3ccc(Br)cc3)c3ccccc23)cc1S(=O)(=O)NCC1CCCO1 (stereo not drawn) do in these assays?
Pf Dd2 inh: 10µM*

How did CCCCN1CCN(C(=O)c2cc(Cl)c(C)c(Cl)c2)CC1=O do in these assays?
Pf Dd2 inh: -7%

Results for COc1ccc(-n2ncc(C(=O)N3CCOCC3)c2C2CCN(C(=O)OC(C)(C)C)CC2)cc1 ?
Pf Dd2 inh: 41%

What do the screens show for `CCOC(=O)N1CCc2c(sc(NCc3sccc3C)c2C(=O)Nc2cc(Cl)ccc2OC)C1`?
Pf Dd2 inh: -19%

Results for Cn1nc(C(=O)NCC23CCCC=C2NC(=O)CC3)c2ccccc21 (stereo not drawn) ?
Pf Dd2 inh: -21%

What do the screens show for `Cc1cc(C)cc(OCC(=O)NCC(c2ccc(Cl)cc2)N2CCCCC2)c1` (stereo not drawn)?
Pf Dd2 inh: 11µM*

What do the screens show for `CCCc1noc(-c2cccn3c(CNC(=O)c4ccc(F)cc4)nnc23)n1`?
Pf Dd2 inh: inactive

How did Oc1ccccc1CN1CCNc2cnc(Nc3ccccc3)cc2C1 do in these assays?
Pf Dd2 inh: inactive

Results for CC(=O)N1CCC(Cc2ncc(C)n2C(C)C)C1 (stereo not drawn) ?
Pf Dd2 inh: 3%

Results for OC[C@@H]1CNC[C@H]1c1nc(-c2cccnc2)no1 ?
Pf Dd2 inh: 16%

Results for COc1ccccc1CNC(=O)C1CN(Cc2ccccc2)C(=O)N1 (stereo not drawn) ?
Pf Dd2 inh: 4%

What do the screens show for `COC1CN(c2cccc(F)c2)C12CCN(C(=O)NC(C)(C)C)CC2` (stereo not drawn)?
Pf Dd2 inh: inactive

How did CCCCNC(=O)Cc1csc2nc(C)c(-c3cc(C)n(-c4cccc(C)c4)n3)c(=O)n12 do in these assays?
Pf Dd2 inh: inactive

What do the screens show for `Cc1ccncc1C(=O)N1CCOc2c(O)cc(-c3ccccc3C)cc2C1`?
Pf Dd2 inh: -9%

Assay outcomes deposited in PubChem by National Center for Advancing Translational Sciences (NCATS).
